From PubChem BioAssay
ANO1 block: TMEM16A chloride channel inhibitors, primary screen, cell-based, HTS. normalized B-score (activity score, 25-100; higher = stronger inhibition) at 10 µM. Anoctamin-1 (Mus musculus), Q8BHY3. HEK293 TMEM16A/YFP iodide influx fluorescence, ionomycin. 310,000 tested, 1.2% active. AID 588511, 2011;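 active = ratio plate-corrected score three or more library SD toward inhibition, starting fluorescence score within five deviations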;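 note: score derived from kinetic fluorescence span divided by baseline fluorescence per well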
NOD2-RIPK2 inh: NOD2-RIPK2 binding disruptors in cells, primary screen, fluorescence, CHO cells, BLA complementation. inhibition, % at 4.98 µM. AID 624267, 2012. 360,000 tested, 0.38% active. CCF4 ratio. Receptor-interacting serine/threonine-protein kinase 2 (Homo sapiens), O43353; in the data active = inhibition above about 21%;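 note: 0% = vehicle only and 100% = reference blocker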
m5-HT2A agonist: mouse Htr2a agonists via beta-arrestin recruitment, primary screen, cell-based, luminescence; 5-hydroxytryptamine receptor 2A (Mus musculus), P35363; CHO-K1 mHTR2A beta-arrestin complementation; percent of 30 µM serotonin response; activation, % at 7.6 µM; 360,000 tested, 0.66% active;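 active = activation above a run cutoff, the mean activation of all tested compounds plus 3 SD, cut at about 14% in these data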;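 note: 0% = plate median of compound wells and 100% = 30 µM serotonin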
TLR4-MyD88 BLA: inhibitors of TLR4-MyD88 association in cells, primary screen, cell-based, HeLa CL3-4, BLA complementation, FRET ratio; inhibition, % at 8.4 µM; Toll-like receptor 4 (Homo sapiens) + Myeloid differentiation primary response protein …; 200,000 tested, 0.18% active; HeLa CL3-4 TLR4/MyD88 BLA complementation; in the data active = inhibition above about 25%;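 note: 0% = vehicle and 100% = reference inhibitor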
TLR9-MyD88 inh: inhibitors of TLR9-MyD88 association in cells, primary screen, cell-based, CHO, BLA complementation, fluorescence; 340,000 tested, 0.21% active; inhibition, % at 4.98 µM; Toll-like receptor 9 (Homo sapiens) + Myeloid differentiation primary response protein …; AID 504734, 2011; CCF4 FRET ratio;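 active = inhibition above the mean over all tested compounds plus 3 SD, cut at about 21% in these data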;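 note: 0% = DMSO only wells and 100% = clavulanate BLA inhibitor control wells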
Target sequence (Q99836 whole entry, looked up): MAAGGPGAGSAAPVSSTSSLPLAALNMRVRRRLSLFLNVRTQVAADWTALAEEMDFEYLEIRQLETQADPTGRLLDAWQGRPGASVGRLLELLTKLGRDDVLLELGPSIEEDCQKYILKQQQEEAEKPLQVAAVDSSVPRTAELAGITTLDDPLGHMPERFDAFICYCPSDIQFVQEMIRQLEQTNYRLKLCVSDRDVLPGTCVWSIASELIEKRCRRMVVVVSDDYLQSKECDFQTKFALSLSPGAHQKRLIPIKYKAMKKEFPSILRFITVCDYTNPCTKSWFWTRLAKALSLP
Target sequence (Q9NR96 whole entry, looked up): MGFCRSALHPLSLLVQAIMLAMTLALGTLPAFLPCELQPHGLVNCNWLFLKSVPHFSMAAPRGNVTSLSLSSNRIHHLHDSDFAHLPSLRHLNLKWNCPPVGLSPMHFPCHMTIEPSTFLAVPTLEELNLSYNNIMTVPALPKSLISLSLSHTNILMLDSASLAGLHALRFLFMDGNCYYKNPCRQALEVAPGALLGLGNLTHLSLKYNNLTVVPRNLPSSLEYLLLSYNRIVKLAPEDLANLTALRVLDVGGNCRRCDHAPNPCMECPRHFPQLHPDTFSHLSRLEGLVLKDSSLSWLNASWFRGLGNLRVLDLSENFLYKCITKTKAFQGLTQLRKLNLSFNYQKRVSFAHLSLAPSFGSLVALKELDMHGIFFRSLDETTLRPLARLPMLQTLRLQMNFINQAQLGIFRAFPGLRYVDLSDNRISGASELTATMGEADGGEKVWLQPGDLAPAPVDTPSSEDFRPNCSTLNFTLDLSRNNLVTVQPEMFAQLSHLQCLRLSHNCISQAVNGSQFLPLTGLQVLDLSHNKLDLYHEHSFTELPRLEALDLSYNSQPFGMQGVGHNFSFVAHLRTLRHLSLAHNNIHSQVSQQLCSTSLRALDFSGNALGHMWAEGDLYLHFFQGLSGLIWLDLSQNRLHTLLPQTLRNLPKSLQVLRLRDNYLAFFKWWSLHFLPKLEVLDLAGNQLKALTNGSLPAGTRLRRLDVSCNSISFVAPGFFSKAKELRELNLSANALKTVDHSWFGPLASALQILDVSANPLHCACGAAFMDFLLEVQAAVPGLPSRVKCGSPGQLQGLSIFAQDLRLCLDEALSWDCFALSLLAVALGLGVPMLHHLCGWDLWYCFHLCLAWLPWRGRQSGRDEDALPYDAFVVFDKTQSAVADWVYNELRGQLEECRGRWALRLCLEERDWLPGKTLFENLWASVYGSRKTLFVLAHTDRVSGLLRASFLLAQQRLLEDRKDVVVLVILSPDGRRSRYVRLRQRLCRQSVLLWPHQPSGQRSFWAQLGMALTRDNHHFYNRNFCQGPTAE
ANO1 activ: TMEM16A chloride channel activators or potentiators, primary screen, cell-based, HTS; Anoctamin-1 (Mus musculus), Q8BHY3; HEK293 TMEM16A/YFP-H148Q/I152L, iodide quench fluorescence; hits give low values; B-score at 10 µM; 340,000 tested, 0.3% active; AID 623877, 2012;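 active = fluorescence-ratio B-score plate-corrected deviation score at least 3 library SD below zero, with starting fluorescence score within 5 deviations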;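 note: channel opened by trigger with iodide after compound preincubation; score built on the fluorescence ratio of max minus min over baseline; more negative score means more quench and so TMEM16A activation or potentiation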
Starred values were filed as active, the others as inactive; i = inactive; / = not tested or not shown. Only some compounds are listed: those with a hit (about 2.4% of all), similar ones and a draw of the others.

SMILES | ANO1 block | NOD2-RIPK2 inh | m5-HT2A agonist | TLR4-MyD88 BLA | TLR9-MyD88 inh | ANO1 activ
N#Cc1ccc2ccn(CC(=O)N3CCCc4ccccc43)c2c1 | i | 9 | -2 | 2 | -1 | i
O=C(Nc1cccc(Cl)c1)Nc1ccccc1C(=O)NCc1ccco1 | i | -4 | -2 | -8 | 10 | i
CC(=O)OCC(=O)[C@@]12OC3(CCCC3)O[C@@H]1C[C@H]1[C@@H]3CCC4=CC(=O)C=C[C@]4(C)[C@@]3(F)[C@@H](O)C[C@@]12C | i | 3 | 18* | -2 | 11 | i
O=C1S/C(=C\c2ccc(O)c([N+](=O)[O-])c2)C(=O)N1Cc1cccc([N+](=O)[O-])c1 | 100* | -13 | 8 | 7 | / | i
CNC(=O)c1cnn(-c2nc(-c3ccc(OC)cc3)cs2)c1C(F)(F)F | i | 0 | 2 | / | 7 | i
Cc1ccc(S(=O)(=O)N/N=C/c2cccs2)cc1 | i | 0 | -5 | -15 | 6 | i
Cc1ccc2c(COC(=O)c3ccccc3OC(F)F)cc(=O)oc2c1 | i | 6 | 1 | / | -7 | i
COc1ccc(CCC(=O)OCC(=O)Nc2sccc2C(N)=O)cc1OC | / | 8 | 0 | / | -10 | i
S=C(NCC1CCCO1)N1CCN(c2ccccc2)CC1 (configuration not stated) | i | -7 | -1 | -1 | 5 | i
COc1ccc(-c2oc(NC(=O)CCl)c(C#N)c2-c2ccc(OC)cc2)cc1 | 100* | 4 | 1 | 16 | 0 | i
CC(C)(C)Nc1nc(NCc2cccnc2)nc(N2CCOCC2)n1 | i | 3 | -1 | 2 | -8 | i
Cc1[nH]c2ccccc2c1C(=O)/C=C/c1ccccc1 | 100* | 7 | -2 | -11 | 5 | i
CCOc1ccc(OCc2ccc(C(=O)N3CCc4ccccc4C3)o2)cc1 | i | -4 | 15* | 8 | -3 | i
COc1cc(/C=C2\SC(=O)N(c3cccc(Cl)c3)C2=O)cc([N+](=O)[O-])c1O | / | -4 | 2 | 12 | -4 | -5.6*
Cc1ccc(Sc2ccc(NC(=O)CCN3C(=O)NC4(CCCC4)C3=O)cc2)c(C)c1 | / | -1 | -10 | / | -5 | -24*
c1ccc(Nc2ccnc(Nc3ccccc3)n2)cc1 | 25* | -8 | -1 | / | 3 | i
CCOC(=O)C1(C)CCCN(C(=O)c2cccnc2SC)C1 (configuration not stated) | / | -6 | -1 | / | / | /
O=S(=O)(c1ccc(Cl)cc1)N1CCCCCC1 | i | 0 | -2 | / | 6 | i
Cc1ccsc1/C=N/NC(=O)c1cc(-c2ccncc2)nc2ccccc12 | i | 8 | -1 | 5 | -8 | -5*
Cc1ccc(N2C(=S)NC3c4cc(Cl)ccc4OC2(C)C3C(=O)N(C)C)cc1 (configuration not stated) | i | -9 | 2 | -5 | 2 | i
CCO[C@@H]1OC(C(=O)NCc2ccccc2)=C[C@H](c2ccc(C(F)(F)F)cc2)[C@H]1CCCO | i | 3 | 7 | -6 | -3 | i
O=Cc1[nH]c2ccccc2c1N(C(=O)CCl)c1ccc([N+](=O)[O-])cc1 | 25* | -4 | 0 | / | -2 | i
CC1=NOC(=O)/C1=C\c1ccc(-c2cccc(Cl)c2)o1 | 100* | 9 | -3 | 13 | 17 | i
CCn1cc(/C=C(\NC(=O)c2ccc(OC)c(OC)c2)C(=O)NCCCN2CCOCC2)c2ccccc21 | / | 8 | 2 | / | -2 | -43*
CC[C@H](C)[C@H]1O[C@]2(CC[C@@H]1C)C[C@@H]1C[C@@H](CC=C(C)[C@@H](O[C@H]3C[C@H](OC)[C@@H](O[C@H]4C[C@H](OC)[C@@H](O)[C@H](C)O4)[C@H](C)O3)[C@@H](C)C=CC=C3CO[C@@H]4[C@H](O)C(C)=C[C@@H](C(=O)O1)[C@]34O)O2 | 25* | -15 | -11 | / | -14 | i
SMILES | ANO1 block | NOD2-RIPK2 inh | m5-HT2A agonist | TLR4-MyD88 BLA | TLR9-MyD88 inh | ANO1 activ
CC[n+]1c(/C=C/N(C)c2ccccc2)n(-c2ccccc2)c2ccc(-c3nc4ccccc4s3)cc21 | i | 31* | 20* | / | 17 | i
COc1ccc2sc(N(CCN(C)C)C(=O)c3cc(Cl)sc3Cl)nc2c1 | i | -1 | -3 | 1 | -7 | -5.9*
Cc1cc(C)c(C(=O)N(C)CC2CCCN(CCc3ccccc3F)C2)o1 (configuration not stated) | i | -4 | -11 | / | -2 | i
O=C(Cn1c(=O)oc2ccccc21)Nc1ccc(S(=O)(=O)N2CCCCC2)cc1 | i | 2 | 0 | 3 | -5 | -6.5*
COc1ccc(N=N/C(=C\O)C(=O)c2cccs2)cc1 | i | -11 | -2 | -4 | -5 | i
Cc1cc(=O)c(C(=O)Nc2cccc(N3CCCC3=O)c2)nn1-c1ccccc1F | / | -9 | -4 | / | 0 | -46*
COc1ccc2nc(NC(=O)CSc3nnc4n3C(C)(C)Cc3ccccc3-4)sc2c1 | i | 2 | -6 | 5 | 1 | -8*
Cc1ccc(Cc2c(-c3ccc(Cl)cc3)nc3c(C)cc(Br)cn23)cc1 | / | 3 | 2 | / | / | /
CCOC(=O)c1c(NC(=O)CSc2nnc(-c3ccc(C)cc3)o2)sc(C(C)=O)c1C | i | -3 | 0 | 7 | -2 | i
Cc1ccc(NC(=O)c2ccc(C)c(S(=O)(=O)N3CCOCC3)c2)nc1 | i | 6 | 11 | / | 8 | i
O=S(=O)([N-]c1nc2ccccc2nc1-[n+]1ccc(-c2ccncc2)cc1)c1ccccc1 | i | -14 | -2 | -5 | 0 | -5.3*
Cc1ccc(Nc2c(F)c(F)c(F)c(F)c2C(=O)O)cc1 | 25* | 4 | 2 | -9 | -3 | i
CN1CC(C(=O)O)Cc2c1ccc1ccccc21 (configuration not stated) | i | 2 | 1 | / | -6 | i
CC1CC(C)CN(c2oc(Cc3ccccc3)nc2C#N)C1 (configuration not stated) | i | 0 | 0 | 10 | -9 | i
O=C1CC(c2ccc(Cl)cc2)Oc2ccc(Cl)cc21 (configuration not stated) | / | -2 | 5 | / | -8 | i
CCN(CC)Cc1cc2ccccc2c2c1COC2 | 25* | 1 | 0 | 15 | 5 | i
O=C(NC1CC1)C(=O)c1c(-c2ccccc2)[nH]c2ccccc12 | i | -9 | 0 | 2 | -4 | -7.5*
COC(=O)C(Cc1csc2ccc(Cl)cc12)NC(=O)c1ccc(Cl)cc1 (configuration not stated) | i | 2 | -3 | / | -9 | i
